Test [1] deals with Protein kinase C gamma type (Homo sapiens) (UniProt P05129). To be noted: at 1 µM.
Test [2] has as its target T1, Protein kinase C iota type (Homo sapiens) (UniProt P41743).
T1 sequence (whole entry): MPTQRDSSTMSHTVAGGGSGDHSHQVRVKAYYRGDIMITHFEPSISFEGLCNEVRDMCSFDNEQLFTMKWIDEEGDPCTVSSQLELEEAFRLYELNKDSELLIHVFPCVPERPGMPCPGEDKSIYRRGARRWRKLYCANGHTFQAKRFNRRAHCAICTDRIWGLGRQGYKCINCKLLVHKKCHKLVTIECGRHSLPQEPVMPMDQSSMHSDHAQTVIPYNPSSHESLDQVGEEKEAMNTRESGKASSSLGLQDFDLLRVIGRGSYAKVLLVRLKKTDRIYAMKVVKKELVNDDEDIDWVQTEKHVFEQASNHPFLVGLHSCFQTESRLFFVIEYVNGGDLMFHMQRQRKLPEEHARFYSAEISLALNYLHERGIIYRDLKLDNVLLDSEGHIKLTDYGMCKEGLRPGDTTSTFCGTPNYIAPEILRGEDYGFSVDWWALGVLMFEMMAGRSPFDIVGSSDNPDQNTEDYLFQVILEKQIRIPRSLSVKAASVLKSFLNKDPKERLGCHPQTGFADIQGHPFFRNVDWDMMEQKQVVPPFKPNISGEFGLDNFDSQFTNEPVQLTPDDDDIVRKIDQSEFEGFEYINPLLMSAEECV
To be noted: at 0.1 µM.

In test [3] the target is T1, Protein kinase C iota type (Homo sapiens). To be noted: at 1 µM.
Test [4] concerns the target Protein kinase C theta type (Homo sapiens) (UniProt Q04759). To be noted: at 0.1 µM.
The target is the same in test [5]. To be noted: at 1 µM.
Test [6] deals with Protein kinase C beta type (Homo sapiens) (UniProt P05771). To be noted: at 0.1 µM.
Sequence of Protein kinase C beta type (Homo sapiens) (P05771 2-671 limits assumed): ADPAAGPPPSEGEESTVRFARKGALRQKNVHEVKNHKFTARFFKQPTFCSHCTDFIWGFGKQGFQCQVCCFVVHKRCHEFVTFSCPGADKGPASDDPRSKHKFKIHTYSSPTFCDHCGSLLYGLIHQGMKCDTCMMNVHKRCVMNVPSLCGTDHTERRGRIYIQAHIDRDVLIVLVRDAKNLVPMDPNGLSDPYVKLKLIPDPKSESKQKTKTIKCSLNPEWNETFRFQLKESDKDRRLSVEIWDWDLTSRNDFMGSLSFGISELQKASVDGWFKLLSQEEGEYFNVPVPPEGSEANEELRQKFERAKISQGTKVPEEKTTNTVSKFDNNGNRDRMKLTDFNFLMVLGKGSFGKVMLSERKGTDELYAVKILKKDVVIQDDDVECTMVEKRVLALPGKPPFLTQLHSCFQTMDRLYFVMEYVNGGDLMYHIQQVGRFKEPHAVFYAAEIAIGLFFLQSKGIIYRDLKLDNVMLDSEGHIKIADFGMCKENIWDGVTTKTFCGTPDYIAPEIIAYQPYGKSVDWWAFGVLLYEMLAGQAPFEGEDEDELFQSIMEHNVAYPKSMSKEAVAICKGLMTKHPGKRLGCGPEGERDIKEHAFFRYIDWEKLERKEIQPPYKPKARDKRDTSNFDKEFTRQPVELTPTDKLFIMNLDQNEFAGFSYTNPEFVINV
The target is the same in test [7]. To be noted: at 1 µM.
Test [8] deals with T2, Serine/threonine-protein kinase D1 (Homo sapiens) (UniProt Q15139).
T2 sequence (whole entry): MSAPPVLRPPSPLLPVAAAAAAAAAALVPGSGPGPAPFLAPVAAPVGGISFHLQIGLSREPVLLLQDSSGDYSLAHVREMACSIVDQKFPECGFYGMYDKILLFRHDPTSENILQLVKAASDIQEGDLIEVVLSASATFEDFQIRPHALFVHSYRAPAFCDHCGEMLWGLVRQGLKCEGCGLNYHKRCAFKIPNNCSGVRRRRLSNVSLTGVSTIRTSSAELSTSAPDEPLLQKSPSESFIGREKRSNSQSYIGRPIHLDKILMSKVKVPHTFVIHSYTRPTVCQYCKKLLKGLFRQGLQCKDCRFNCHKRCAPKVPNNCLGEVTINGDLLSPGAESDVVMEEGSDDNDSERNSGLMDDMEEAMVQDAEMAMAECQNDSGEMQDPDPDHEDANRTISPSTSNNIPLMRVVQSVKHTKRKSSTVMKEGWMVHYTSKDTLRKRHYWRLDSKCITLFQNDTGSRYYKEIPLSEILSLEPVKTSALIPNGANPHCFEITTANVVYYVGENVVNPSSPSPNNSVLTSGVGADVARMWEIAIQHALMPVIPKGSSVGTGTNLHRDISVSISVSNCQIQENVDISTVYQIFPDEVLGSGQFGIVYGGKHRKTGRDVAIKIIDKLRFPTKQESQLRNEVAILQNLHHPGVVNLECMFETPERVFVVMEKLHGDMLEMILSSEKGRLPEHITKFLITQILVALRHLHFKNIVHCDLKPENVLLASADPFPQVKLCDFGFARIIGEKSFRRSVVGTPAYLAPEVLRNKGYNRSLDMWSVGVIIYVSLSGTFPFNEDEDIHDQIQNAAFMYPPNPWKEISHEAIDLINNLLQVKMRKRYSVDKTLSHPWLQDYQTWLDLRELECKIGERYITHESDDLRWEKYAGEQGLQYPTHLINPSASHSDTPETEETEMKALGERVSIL
To be noted: at 0.1 µM.

The target in test [9] is T2, Serine/threonine-protein kinase D1 (Homo sapiens). To be noted: at 1 µM.
In test [10] the target is T3, Serine/threonine-protein kinase D2 (Homo sapiens) (UniProt Q9BZL6).
T3 sequence (whole entry): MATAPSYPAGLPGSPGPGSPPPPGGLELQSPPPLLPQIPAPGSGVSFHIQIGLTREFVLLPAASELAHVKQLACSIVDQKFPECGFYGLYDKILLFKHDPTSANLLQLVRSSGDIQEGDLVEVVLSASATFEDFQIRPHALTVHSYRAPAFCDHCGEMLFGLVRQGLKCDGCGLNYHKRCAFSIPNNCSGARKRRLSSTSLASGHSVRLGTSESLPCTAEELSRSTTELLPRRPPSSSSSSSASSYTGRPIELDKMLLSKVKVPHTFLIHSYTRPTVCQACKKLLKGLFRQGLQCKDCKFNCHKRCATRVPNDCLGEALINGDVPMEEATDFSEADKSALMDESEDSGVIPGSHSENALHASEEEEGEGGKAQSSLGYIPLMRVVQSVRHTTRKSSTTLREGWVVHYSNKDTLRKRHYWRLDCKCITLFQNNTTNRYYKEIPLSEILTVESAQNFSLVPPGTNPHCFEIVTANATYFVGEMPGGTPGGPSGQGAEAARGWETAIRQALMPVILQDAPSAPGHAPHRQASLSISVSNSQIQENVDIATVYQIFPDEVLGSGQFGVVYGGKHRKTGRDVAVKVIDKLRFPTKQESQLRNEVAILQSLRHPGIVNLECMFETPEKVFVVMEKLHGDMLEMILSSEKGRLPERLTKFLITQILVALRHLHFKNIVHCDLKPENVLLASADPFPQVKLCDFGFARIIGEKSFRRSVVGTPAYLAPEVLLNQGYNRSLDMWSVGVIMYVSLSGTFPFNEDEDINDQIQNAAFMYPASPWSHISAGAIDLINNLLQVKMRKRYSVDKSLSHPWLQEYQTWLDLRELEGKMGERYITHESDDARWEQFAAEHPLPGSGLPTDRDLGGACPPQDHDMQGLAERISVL
To be noted: at 0.1 µM.

For test [11], the target named is T3, Serine/threonine-protein kinase D2 (Homo sapiens). To be noted: at 1 µM.
The target in test [12] is T4, Serine/threonine-protein kinase D3 (Homo sapiens) (UniProt O94806).
T4 sequence (whole entry): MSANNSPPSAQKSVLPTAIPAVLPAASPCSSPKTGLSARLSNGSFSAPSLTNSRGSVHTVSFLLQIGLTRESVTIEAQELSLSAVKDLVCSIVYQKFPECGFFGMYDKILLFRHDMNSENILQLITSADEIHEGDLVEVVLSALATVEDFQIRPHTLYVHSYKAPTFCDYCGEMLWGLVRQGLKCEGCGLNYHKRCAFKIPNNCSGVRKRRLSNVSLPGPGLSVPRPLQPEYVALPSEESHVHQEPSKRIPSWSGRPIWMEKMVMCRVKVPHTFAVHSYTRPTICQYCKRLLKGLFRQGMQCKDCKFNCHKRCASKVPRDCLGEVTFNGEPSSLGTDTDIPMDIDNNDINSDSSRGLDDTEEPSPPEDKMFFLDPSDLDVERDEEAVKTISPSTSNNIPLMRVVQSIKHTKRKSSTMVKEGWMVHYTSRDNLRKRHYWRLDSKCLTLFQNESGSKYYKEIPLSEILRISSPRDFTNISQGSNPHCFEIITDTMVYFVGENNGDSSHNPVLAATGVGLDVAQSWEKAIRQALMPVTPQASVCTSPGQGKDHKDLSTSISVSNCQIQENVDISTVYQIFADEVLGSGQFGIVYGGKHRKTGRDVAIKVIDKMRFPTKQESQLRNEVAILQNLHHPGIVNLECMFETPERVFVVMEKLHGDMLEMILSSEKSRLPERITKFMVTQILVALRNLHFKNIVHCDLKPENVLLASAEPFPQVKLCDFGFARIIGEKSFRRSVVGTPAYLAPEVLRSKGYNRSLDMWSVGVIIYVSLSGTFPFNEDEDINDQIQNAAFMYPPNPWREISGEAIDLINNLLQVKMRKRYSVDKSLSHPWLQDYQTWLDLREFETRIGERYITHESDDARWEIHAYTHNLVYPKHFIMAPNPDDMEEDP
To be noted: at 0.1 µM.

The target of test [13] is T4, Serine/threonine-protein kinase D3 (Homo sapiens). To be noted: at 1 µM.
In test [14] the target is T5, cGMP-dependent protein kinase 1 (Homo sapiens) (UniProt Q13976).
T5 sequence (whole entry): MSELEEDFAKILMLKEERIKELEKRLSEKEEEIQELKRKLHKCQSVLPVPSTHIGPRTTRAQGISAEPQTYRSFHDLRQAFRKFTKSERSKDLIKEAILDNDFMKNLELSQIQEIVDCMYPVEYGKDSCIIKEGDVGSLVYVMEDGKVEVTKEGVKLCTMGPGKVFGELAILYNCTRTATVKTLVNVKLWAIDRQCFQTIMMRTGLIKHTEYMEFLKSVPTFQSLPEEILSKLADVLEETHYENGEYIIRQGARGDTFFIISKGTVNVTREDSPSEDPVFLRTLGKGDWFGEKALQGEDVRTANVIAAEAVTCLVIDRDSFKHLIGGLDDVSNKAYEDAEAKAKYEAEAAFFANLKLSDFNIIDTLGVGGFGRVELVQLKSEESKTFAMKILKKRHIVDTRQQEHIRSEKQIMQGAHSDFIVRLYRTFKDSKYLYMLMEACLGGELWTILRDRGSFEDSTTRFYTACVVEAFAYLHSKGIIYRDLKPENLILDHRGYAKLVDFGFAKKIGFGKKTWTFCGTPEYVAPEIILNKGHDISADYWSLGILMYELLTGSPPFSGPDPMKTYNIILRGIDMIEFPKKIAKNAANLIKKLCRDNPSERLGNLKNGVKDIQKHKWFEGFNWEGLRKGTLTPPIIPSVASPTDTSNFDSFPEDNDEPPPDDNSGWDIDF
To be noted: at 0.1 µM.

Test [15] concerns the target T5, cGMP-dependent protein kinase 1 (Homo sapiens). To be noted: at 1 µM.
The target in test [16] is T6, cGMP-dependent protein kinase 2 (Homo sapiens) (UniProt Q13237).
T6 sequence (whole entry): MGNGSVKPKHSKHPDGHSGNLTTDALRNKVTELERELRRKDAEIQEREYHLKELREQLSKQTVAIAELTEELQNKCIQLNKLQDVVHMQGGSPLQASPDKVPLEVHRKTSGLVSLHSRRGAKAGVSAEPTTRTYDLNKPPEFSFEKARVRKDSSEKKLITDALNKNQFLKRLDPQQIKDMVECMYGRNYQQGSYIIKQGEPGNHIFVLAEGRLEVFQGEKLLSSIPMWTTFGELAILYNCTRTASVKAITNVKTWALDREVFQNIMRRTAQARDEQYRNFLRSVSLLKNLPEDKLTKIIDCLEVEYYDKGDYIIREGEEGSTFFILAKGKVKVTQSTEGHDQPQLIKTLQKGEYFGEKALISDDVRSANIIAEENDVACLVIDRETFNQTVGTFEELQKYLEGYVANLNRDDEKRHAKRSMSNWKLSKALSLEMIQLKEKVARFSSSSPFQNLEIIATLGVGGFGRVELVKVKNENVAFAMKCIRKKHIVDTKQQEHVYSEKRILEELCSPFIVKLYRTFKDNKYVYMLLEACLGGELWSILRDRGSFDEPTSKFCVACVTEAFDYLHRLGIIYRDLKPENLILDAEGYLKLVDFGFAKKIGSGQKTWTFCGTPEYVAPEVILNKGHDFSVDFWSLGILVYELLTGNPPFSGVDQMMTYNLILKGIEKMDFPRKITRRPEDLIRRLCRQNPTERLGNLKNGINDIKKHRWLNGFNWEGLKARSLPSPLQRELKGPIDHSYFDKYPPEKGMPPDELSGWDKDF
To be noted: at 0.1 µM.

Test [17] addresses T6, cGMP-dependent protein kinase 2 (Homo sapiens). To be noted: at 1 µM.
The target of test [18] is T7, cAMP-dependent protein kinase catalytic subunit PRKX (Homo sapiens) (UniProt P51817).
T7 sequence (whole entry): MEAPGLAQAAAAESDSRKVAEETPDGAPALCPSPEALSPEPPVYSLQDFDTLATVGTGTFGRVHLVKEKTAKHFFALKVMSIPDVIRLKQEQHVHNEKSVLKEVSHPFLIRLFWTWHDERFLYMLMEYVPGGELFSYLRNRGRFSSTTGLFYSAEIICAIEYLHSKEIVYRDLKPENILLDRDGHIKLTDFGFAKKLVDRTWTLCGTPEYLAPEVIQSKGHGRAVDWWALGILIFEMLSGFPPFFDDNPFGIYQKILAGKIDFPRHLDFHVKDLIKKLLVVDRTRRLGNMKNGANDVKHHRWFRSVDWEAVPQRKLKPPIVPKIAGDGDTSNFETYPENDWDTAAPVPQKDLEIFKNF
To be noted: at 0.1 µM.

The target of test [19] is T7, cAMP-dependent protein kinase catalytic subunit PRKX (Homo sapiens). To be noted: at 1 µM.
The target in test [20] is Rho-associated protein kinase 1 (Homo sapiens) (UniProt Q13464). To be noted: at 0.1 µM.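 Further: values are mean percent inhibition of ROCK1.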
Sequence of Rho-associated protein kinase 1 (Homo sapiens) (Q13464 2-1354 limits assumed): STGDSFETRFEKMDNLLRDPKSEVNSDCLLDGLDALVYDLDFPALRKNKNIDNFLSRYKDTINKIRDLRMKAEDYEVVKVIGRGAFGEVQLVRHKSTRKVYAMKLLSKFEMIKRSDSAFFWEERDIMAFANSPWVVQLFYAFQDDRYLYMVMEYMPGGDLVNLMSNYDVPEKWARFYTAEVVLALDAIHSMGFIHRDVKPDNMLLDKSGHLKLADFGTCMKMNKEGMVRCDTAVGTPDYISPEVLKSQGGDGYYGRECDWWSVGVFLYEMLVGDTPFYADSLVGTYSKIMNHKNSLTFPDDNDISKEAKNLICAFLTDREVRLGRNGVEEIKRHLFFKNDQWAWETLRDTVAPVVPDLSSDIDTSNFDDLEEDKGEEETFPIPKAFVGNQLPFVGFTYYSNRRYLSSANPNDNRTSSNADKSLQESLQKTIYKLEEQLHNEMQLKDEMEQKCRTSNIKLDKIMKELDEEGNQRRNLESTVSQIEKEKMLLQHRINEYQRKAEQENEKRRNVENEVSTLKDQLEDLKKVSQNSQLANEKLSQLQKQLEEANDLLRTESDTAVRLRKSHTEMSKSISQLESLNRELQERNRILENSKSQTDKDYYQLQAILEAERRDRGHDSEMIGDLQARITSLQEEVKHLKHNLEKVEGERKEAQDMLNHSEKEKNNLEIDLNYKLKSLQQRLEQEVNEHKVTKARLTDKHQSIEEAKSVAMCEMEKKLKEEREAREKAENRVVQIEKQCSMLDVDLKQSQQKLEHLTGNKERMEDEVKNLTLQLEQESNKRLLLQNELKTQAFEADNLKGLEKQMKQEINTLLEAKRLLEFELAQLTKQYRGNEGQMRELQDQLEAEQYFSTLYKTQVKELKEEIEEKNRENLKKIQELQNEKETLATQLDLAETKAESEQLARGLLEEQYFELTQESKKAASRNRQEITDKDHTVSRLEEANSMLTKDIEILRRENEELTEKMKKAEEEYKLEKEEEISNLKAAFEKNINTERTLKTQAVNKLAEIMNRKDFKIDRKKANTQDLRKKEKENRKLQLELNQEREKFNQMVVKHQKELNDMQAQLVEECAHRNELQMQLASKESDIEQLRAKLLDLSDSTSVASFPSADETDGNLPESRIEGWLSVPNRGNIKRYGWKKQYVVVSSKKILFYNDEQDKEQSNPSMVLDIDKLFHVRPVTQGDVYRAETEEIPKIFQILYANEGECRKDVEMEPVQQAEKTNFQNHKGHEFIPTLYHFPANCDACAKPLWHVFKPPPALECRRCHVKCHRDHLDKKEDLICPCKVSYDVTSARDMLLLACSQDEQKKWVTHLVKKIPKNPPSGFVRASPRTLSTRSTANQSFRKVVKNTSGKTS

Sequence of Protein kinase C theta type (Homo sapiens) (Q04759 whole entry, looked up): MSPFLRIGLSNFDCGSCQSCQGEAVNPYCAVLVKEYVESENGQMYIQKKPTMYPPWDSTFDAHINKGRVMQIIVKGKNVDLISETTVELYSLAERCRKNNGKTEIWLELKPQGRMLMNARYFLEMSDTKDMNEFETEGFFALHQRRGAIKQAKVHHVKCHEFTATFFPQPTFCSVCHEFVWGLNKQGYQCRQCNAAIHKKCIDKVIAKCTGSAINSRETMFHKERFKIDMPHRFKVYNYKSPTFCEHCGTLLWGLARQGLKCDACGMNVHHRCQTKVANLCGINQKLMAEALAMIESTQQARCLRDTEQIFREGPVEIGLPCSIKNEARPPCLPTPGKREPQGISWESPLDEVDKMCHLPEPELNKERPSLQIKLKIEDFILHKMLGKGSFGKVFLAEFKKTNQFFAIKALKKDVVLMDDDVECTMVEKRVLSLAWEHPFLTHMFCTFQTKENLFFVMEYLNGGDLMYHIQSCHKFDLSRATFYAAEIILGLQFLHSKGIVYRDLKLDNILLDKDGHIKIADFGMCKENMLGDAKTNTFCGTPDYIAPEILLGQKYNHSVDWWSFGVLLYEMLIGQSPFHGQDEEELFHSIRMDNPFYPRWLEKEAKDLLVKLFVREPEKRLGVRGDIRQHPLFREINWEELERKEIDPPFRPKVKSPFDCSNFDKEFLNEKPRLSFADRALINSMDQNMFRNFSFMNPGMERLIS

Usually inhibition stands for how much of the control response was suppressed. Lower therefore signals a weak effect. With `CCn1c(-c2nonc2N)nc2ccccc21`, the inhibition was 4.67% in test [1]; 1.65% in [2]; 6.6% in [3]; 1.58% in test [4]; 6.38% in [5]; 0.96% in test [6]. In addition, the inhibition in [7] came to 7.2%; in [8], 2.23%; in test [9] it was 5.47%; in test [10], 2.41%; in test [11], 4.37%; in test [12], 2.15%. In addition, the inhibition in test [13] worked out at 3.93%; in test [14], 6.5%; in test [15], 30.9%; in [16] it was 26.9%; in test [17] it was 70.6%; in test [18], 3.21%. The inhibition is 5.67% in test [19] and 6.65% in test [20].
As to `Nc1nc(-c2cccc(Cl)c2)c(-c2ccc3ncccc3n2)s1`, the inhibition in [1] was determined as 6.65%; in [2] it was 2.71%; in test [3], 1.25%; in [4], 4.95%; in test [5], 5.67%; in [6] it was 2.82%. Further, the inhibition came to 2.11% in [7]; 5.85% in [8]; 35% in [9]; 7.33% in test [10]; 40.1% in test [11]; 7.77% in test [12]. For the same compound, the inhibition in test [13] is 33.1%; in [14], 2.8%; in test [15], 5.63%; in [16] it was 1.78%; in test [17], 4.96%; in [18], 3.46%. Also, the inhibition in test [19] amounted to 5.88%; in [20] it was 1.58%.

These data come from ChEMBL document CHEMBL1961873, “Compounds: GSK PKIS; Assays: Nanosyn kinase panel” (2012).
